# SMARCA2 act: activators of SMARCA2 function. AID 652017. MG213 cells, MMTV-luciferase reporter, dexamethasone, overnight. 1% of 370,000 active. activation, % at 9.1 µM; in the data active = activation above about 7.8%
# DAX1 inh-1: DAX1 (NR0B1) inhibition, primary screen; 1.1% of 370,000 active; HEK293T StAR-luciferase reporter, SF-1/DAX-1 repression relief; inhibition, % at 6.8 µM;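 active = inhibition above the mean over all tested compounds plus 3 SD, cut at about 3.6% in these data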;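 note: higher inhibition means more luminescence from relief of DAX-1 repression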
# DAX1 inh-2: inhibitors of human orphan nuclear receptor DAX1 (NR0B1) | AID 504766 | P51843 | HEK293 Gal4-DAX1 luciferase reporter, luminescence | 0.99% of 340,000 active | inhibition, % at 6.75 µM;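 active = inhibition above the mean over all tested compounds plus 3 SD, cut at about 4.2% in these data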;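 note: inhibition shows as a rise in luminescence from relieved DAX1 repression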
# Target sequence (P51843 207-470 limits assumed): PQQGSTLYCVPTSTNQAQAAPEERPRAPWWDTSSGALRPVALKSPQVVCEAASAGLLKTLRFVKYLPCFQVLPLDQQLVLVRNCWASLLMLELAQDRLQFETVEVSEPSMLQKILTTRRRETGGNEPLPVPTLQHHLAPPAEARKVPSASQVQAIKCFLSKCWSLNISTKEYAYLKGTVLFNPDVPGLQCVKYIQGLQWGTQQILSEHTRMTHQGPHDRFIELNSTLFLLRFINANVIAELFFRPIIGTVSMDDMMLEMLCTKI
# hcDAF12 agonist: activators of H. contortus DAF-12 nuclear receptor. 1.4% of 370,000 active. activation, % at 6.8 µM. HEK293 hcDAF-12 lit1-tk-luc reporter, luminescence; 0% DMSO, 100% Δ7-dafachronic acid. AID 652067;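 active = activation above the mean of all tested compounds plus 3 SD, cut at about 5.5% in these data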
# ssDAF12 agonist: activators of S. stercoralis DAF-12 nuclear receptor; HEK293 ssDAF-12/GRIP1 lit1-tk-luc reporter, luminescence; % of 3 µM dafachronic acid response; activation, % at 6.8 µM; 1% of 370,000 active; AID 652126;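 active = activation above the mean over all tested compounds plus 3 SD, cut at about 0.9% in these data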
# hgDAF-12 ag: agonists of H. glycines DAF-12 nuclear receptor; HEK293 GAL4-hgDAF12 UAS-luciferase reporter, agonist luminescence; normalized to butyrate control; activation, % at 6.8 µM; 1.8% of 370,000 active;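 active = activation above a cutoff set at the mean of all screened compounds plus 3 SD, cut at about 10% in these data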
# LXRb hcDAF ctr: counter-screen for hcDAF-12 agonists: agonists of human LXR-beta; shares compounds with hcDAF12 agonist; HEK293 Gal4-LXR tk-luc reporter, luminescence, 24 h; normalized: DMSO 0%, positive control 100%; activation, % at 6.8 µM; 3,400 tested, under 10 active; AID 743027;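 active = mean percent activation of the reporter above a cutoff set as the average over tested compounds plus their standard deviation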
# hcDAF12 conf: hcDAF-12 agonism, confirmation assay; shares compounds with hcDAF12 agonist; HEK293 hcDAF-12 lit1-tk-luc reporter, luminescence; % of Δ7-dafachronic acid response; activation, % at 6.8 µM; 61% of 3,400 active;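 active = mean activation across triplicate tests above the threshold derived from the earlier primary screen, cut at about 5.5% in these data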
# Numbers stand for hits; i = inactive; nt = not tested or not shown. A selection: hits, their analogues and other compounds. The true share with any hit is near 4.8%.
SMILES,SMARCA2 act,DAX1 inh-1,DAX1 inh-2,hcDAF12 agonist,ssDAF12 agonist,hgDAF-12 ag,LXRb hcDAF ctr,hcDAF12 conf
O=C(O)[C@@H]1Cc2c([nH]c3ccccc23)C2CCC(=O)N21 (stereo not given in full),i,i,i,7.6,1.6,i,i,i
O=C(Nc1ccccc1)Nc1cccc(Cl)c1Cl,i,i,i,7.3,i,i,i,i
CN(/N=C/c1c[nH]c2ccccc12)c1cnn(-c2ccc(F)c(Cl)c2)c(=O)c1Cl,i,i,i,7.2,i,i,i,i
COc1nc2c(C)cccc2cc1-c1noc(-c2ccco2)n1,i,i,i,6.9,i,i,i,i
COc1ccc(-c2nc3c4ccccc4ccn3c2Cc2ccccc2)cc1OC,i,i,nt,11.3,2.8,i,i,9.9
CCC1CCCCN1Cc1c(O)ccc2c(=O)c(-c3ccccc3OC)coc12 (stereo not given),i,i,i,i,i,i,nt,nt
COc1ccccc1CNc1nc(C)c(C(=O)N(C)C)s1,i,i,i,i,i,i,nt,nt
O=S(=O)(Nc1ccn(-c2ccccc2)n1)c1ccc(Br)cc1,i,i,i,7.3,i,i,i,i
CCOc1ccc(C(=O)NC(=S)Nc2ccc(N3CCC(C)CC3)cc2)cc1[N+](=O)[O-],i,i,i,i,i,i,nt,nt
COc1ccc(C(=O)NCC(=O)Nc2ccc(-c3ccccc3)cc2)cc1,i,i,i,i,i,i,nt,nt
Nc1ccccc1N1C(=O)c2cccc3cccc(c23)C1=O,i,i,nt,6.7,i,i,i,i
CCOC(=O)C1=C(C)NC2=C(C(=O)CCC2)C1c1coc2ccccc2c1=O (stereo not given),i,i,i,6.8,i,i,i,i
O=C(Nc1ccc(F)cc1)c1nsc(Cl)c1Cl,i,i,i,9.7,2.8,11,i,11
COc1ccc(Nc2nc(C)cc(C)c2C#N)cc1OC,i,i,i,i,i,i,nt,nt
CCOc1ccccc1C(=O)NCC(=O)Nc1ccc(-c2ccccc2)cc1,i,i,i,6.6,i,i,i,i
CCCn1c(SCC(=O)N(C2CCCCC2)C2CCS(=O)(=O)C2)n[nH]c1=O (stereo not given),i,i,i,i,i,i,nt,nt
CCOC(=O)c1nc2ccccc2s1,i,i,i,8.8,1.4,i,i,9.3
Nc1ccccc1Sc1c[nH]c2ccccc12,i,i,i,6.8,i,i,i,i
Cn1c(=O)c2c(nc(SCCN3CCOCC3)n2Cc2ccc(F)cc2)n(C)c1=O,i,i,4.4,7.8,i,i,i,7.5
Cc1ccc(NC(=O)c2ccc(CS(=O)(=O)Cc3ccccc3C)o2)c(C)c1,i,i,nt,i,i,i,nt,nt
CCCCNC(=O)OC1CCC12CCC(c1ccccc1)CC2 (stereo not given),i,i,nt,i,i,i,nt,nt
COc1cc(C=O)ccc1OCCSc1ccc(Cl)cc1,i,i,i,i,i,i,nt,nt
C/C(=N\NC(=O)c1ccccc1NC(=O)c1ccc(Cl)cc1)c1ccncc1,i,i,i,11,i,i,i,5.8
O=C(C[n+]1cccc2ccccc21)c1ccc(Cl)cc1,i,i,i,i,i,i,nt,nt
Clc1ccccc1-c1cc2nc(NCCCn3ccnc3)ccn2n1,i,i,nt,7.2,i,i,i,i
SMILES,SMARCA2 act,DAX1 inh-1,DAX1 inh-2,hcDAF12 agonist,ssDAF12 agonist,hgDAF-12 ag,LXRb hcDAF ctr,hcDAF12 conf
COc1ccc(CC(=O)O/N=C(\N)c2ccc(C)cc2)cc1,i,i,i,7.7,1.6,i,i,8.5
O=C(Cc1ccccc1)Nc1ccc2c(c1)CCC2,i,i,i,i,i,i,nt,nt
CC(=O)c1sc(NC(=O)c2oc3ccc(F)cc3c2C)nc1C,i,i,i,6.9,i,i,i,i
CN1CCN(CCCNC(=O)Cn2nc(-c3ccccc3)ccc2=O)CC1,i,i,i,8.5,i,i,i,i
Cc1nnc(SCC(=O)c2ccc(Cl)cc2)n(N)c1=O,i,i,i,9.6,i,i,i,i
Cc1c(CC(=O)N[C@H](C(=O)O)C(C)C)c(=O)oc2cc3c(cc12)CCC(C)(C)O3,i,i,i,6.9,i,i,i,6.6
O=C(OCC(=O)c1c[nH]c2ccccc12)C1=COCCO1,i,i,i,7.2,1.0,i,i,9.9
COC(=O)[C@@H](NC(=O)NCc1ccc(F)cc1)C(C)C,i,i,i,i,i,i,nt,nt
O=C(COC(=O)c1cncc(Br)c1)Nc1ccc2c(c1)OCO2,i,i,i,7.0,i,i,i,i
CC(=O)Oc1c(C)c(=O)n(C)c2ccccc12,i,i,i,i,i,i,nt,nt
CN(c1ccccc1)c1ccc(/C=N/N2CCOCC2)cc1,i,i,5.8,7.0,i,11,i,5.9
Cn1ncc([N+](=O)[O-])c1C(=O)N/N=C/c1c[nH]c2ccccc12,i,i,i,i,i,i,nt,nt
C/C(=N\O)c1sc(-c2ccccc2)nc1C,7.9,3.8,i,12,1.1,12,i,7.2
Cc1ccc(-c2nc(NCc3ccco3)c3ccccc3n2)cc1,i,i,i,6.6,0.9,i,i,5.7
Cc1ccc(NC(=S)Nc2ccccn2)c(C)c1,i,i,i,7.2,i,i,i,8.7
CC1CCc2sc(C(=O)NNC(=S)NCC3CCCO3)cc2C1 (stereo not given),i,i,i,i,i,i,nt,nt
O=c1oc(Nc2ccc(F)cc2)nc2ccccc12,i,i,i,i,i,i,nt,nt
COc1ccc(C(=O)Nc2ccccc2C(=O)N/N=C/c2ccccn2)cc1OC,i,i,nt,i,i,i,nt,nt
O=C(CN1CCCCCC1)N/N=C/c1ccc2ccccc2c1,i,i,i,8.1,i,i,i,i
O=C(O)CN(c1ccc2c(c1)OCCO2)S(=O)(=O)c1ccccc1,i,i,i,i,i,i,nt,nt
Cc1ccc(NC(=O)CCN2C(=O)C3CCCCC3C2=O)c(O)c1 (stereo not given),i,i,i,i,i,i,nt,nt
O=C(COc1ccc(Cl)cc1)Nc1ccc(Cl)cn1,i,i,i,i,i,i,nt,nt
COc1ccc(-c2nnc(-c3ccc(C)cc3)o2)cc1,i,i,i,i,i,i,nt,nt
C=CCn1c(C)nnc1SCC(=O)Nc1nc(C)c(C(=O)N(C)C)s1,i,i,i,7.3,i,i,i,i
C#Cc1ccc2c(c1)COc1c3ccccc3nn1-2,i,i,i,11,1.8,12,i,8.3

# Compound activity from PubChem.
